Experimental findings from PubChem BioAssay (NCATS) are described below.

Assay [1] can be described thus: qHTS Assay for Identifying Gametocytocidal Compounds (AID 743244; active = well fitted curve in the direction sought with a large enough effect; an effect the other way counts as inactive or inconclusive;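 also: % is scaled to controls: 0 for no effect and ±100 for the full control effect; actives lower the fluorescent signal which means gametocytes are killed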). Conditions: P. falciparum 3D7 stage III-V gametocytes, alamarBlue, 72 h; max response: stronger effect = lower value. The method, boiled down: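 3D7 gametocytes, stages III–V, 20,000/well; cpd 72 h, 37 °C/5% CO2; + alamarBlue 24 h; fluor. Ex 525/Em 598.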
Background: qHTS replaces the single test concentration by a dilution series.

Assay [2] is described as follows: qHTS profiling for inhibitors of Plasmodium falciparum (3D7) proliferation (AID 743322).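 Also: infected erythrocytes exposed to compound for 72 h before lysis; 100% = DMSO vehicle wells and 0% = 0.29 µM artemisinin.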 The note with it: P. falciparum 3D7 proliferation; at 28.7 µM (top of the series). The method, boiled down: (§1)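 Erythrocytes infected with P. falciparum (0.3% parasitemia, 2.5% hematocrit) incubated with compounds 72 h at 37 C, 5% CO2. Lysis with saponin/Triton buffer containing SYBR Green I, overnight at room temperature in the dark; DNA fluorescence (485/535 nm) normalised to 0.29 uM artemisinin and DMSO.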

Assay [3] is described as follows: qHTS profiling for inhibitors of Plasmodium falciparum (DD2) proliferation (AID 743323). The note with it: lower = more inhibition; at 28.7 µM (top of the series). An outline of the steps: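 SYBR Green fluorescence (ex 485, em 535 nm) of lysed cultures gives parasite DNA content; wells normalized to artemisinin (0.29 uM) and DMSO controls. Infected red cells: 0.3% parasitemia, 2.5% hematocrit, 72 h, 37 C.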

Assay [4] in a line: qHTS profiling for inhibitors of Plasmodium falciparum (HB3) proliferation (AID 743324; active = well fitted curve in the direction sought with a large enough effect; an effect the other way counts as inactive or inconclusive;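 also: 100% = DMSO vehicle wells and 0% = artemisinin-treated control wells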). Conditions: Plasmodium falciparum HB3 blood-stage proliferation; at 28.7 µM (top of the series). The method, boiled down: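 P. falciparum HB3 grown in erythrocytes (0.3% parasitemia, 2.5% hematocrit final) with compound for 72 h at 37 C, 5% CO2. Parasite DNA detected by SYBR Green after saponin/triton lysis overnight; normalized to 0.29 uM artemisinin and DMSO.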

Assay [5] in a line: qHTS profiling of the MIPE4 collection as inhibitors of Plasmodium falciparum (DD2) proliferation (Rep 2) (AID 743346). Conditions: P. falciparum Dd2 in erythrocytes, SYBR Green DNA, 72 h; at 28.5 µM (top of the series) unless noted. An outline of the steps:
as §1

Assay [6] can be described thus: qHTS profiling of the MIPE4 collection as inhibitors of Plasmodium falciparum (HB3) proliferation (AID 743347).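 Also: plate controls were DMSO vehicle wells for no effect and artemisinin wells for full effect.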 Conditions: P. falciparum HB3 in erythrocytes, SYBR Green DNA, 72 h; at 28.5 µM (top of the series) unless noted. An outline of the steps:
as §1

Assay [7] can be described thus: High-throughput drug toxicity screening in the BPDCN cell line Gen2.2 (AID 1224824).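 Also: cells exposed to compounds for 48 h before reading.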 The note with it: Gen2.2 BPDCN cells; at 45.8 µM (top of the series) unless noted. An outline of the steps: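 Gen2.2, 500 cells/well, phenol red-free RPMI/10% FBS/Pen-Strep; 48 h cpd, 37 °C/5% CO2; CTG lum, 15 min RT. Norm: DMSO = 100%, bortezomib 9.2 uM final = 0%.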
Assay [8] in a line: High-throughput drug toxicity screening in the BPDCN cell line Cal-1 (AID 1224825). The note with it: Cal-1 BPDCN cell viability, qHTS; at 45.8 µM (top of the series) unless noted. An outline of the steps:
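Exponentially growing Cal-1 cells, 500 per well in phenol red-free RPMI with 10% FBS, were exposed to compounds for 48 h at 37 °C, 5% CO2. Viability was read by CellTiter-Glo luminescence and normalised to DMSO (100%) and 9.2 uM bortezomib (0%).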

Assay [9] can be described thus: qHTS assay for measurement of the activity of small molecule inhibitors on Zika virus induced Caspase-3 activity in human iPSC derived neural progenitor cells (hNPCs) (AID 1224857; active = well fitted curve in the direction sought with a large enough effect; an effect the other way counts as inactive or inconclusive; also: % of control where 0% means no effect; nearly all actives have a fitted effect of over 65% in size). An outline of the steps: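 Cells were plated at 350 per well and grown 16 to 20 hours. Compound pretreatment lasted one hour, after which ZIKV (2 FFU/cell) was added for 6 hours. Percent inhibition was normalized between uninfected and infected controls.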

Assay [10] in a line: qHTS assay for measurement of the activity of small molecule inhibitors on Zika virus induced Caspase-3 activity in human astrocytoma cells (AID 1224859; active = well fitted curve in the direction sought with a large enough effect; an effect the other way counts as inactive or inconclusive;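 also: plate controls were ZIKV-infected untreated cells for no effect and uninfected cells for full effect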). The method, boiled down:
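Percent inhibition of virus-induced caspase-3/7 signal is calculated against uninfected and ZIKV-infected control cells. Cells are SNB-19, infected at 2 FFU/cell for 6 h after 1 h compound exposure.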

Assay [11] is described as follows: qHTS profiling of the MIPE4 collection as inhibitors of Plasmodium falciparum (3D7) proliferation (AID 743344).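 Also: scaled between DMSO vehicle wells and 0.29 µM artemisinin as full inhibition.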 Conditions: P. falciparum 3D7 in erythrocytes, SYBR Green DNA fluorescence, 72 h; at 28.5 µM (top of the series) unless noted. An outline of the steps: as §1
A short description of assay [12]: qHTS Screen of the MIPE 4.0 Collection Against Ewings Sarcoma (EW8) (AID 1259255; active = well fitted curve in the direction sought with a large enough effect; an effect the other way counts as inactive or inconclusive;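 also: 100% = DMSO-treated cells and 0% = medium-only wells without cells; nearly all actives have a fitted effect of over 35% in size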). An outline of the steps:
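Measured: ATP luminescence (CellTiter-Glo) 10 min after reagent addition, following 48 h drug treatment. Relative luciferase units converted to percent activity, with no-cell wells as full and DMSO wells as zero inhibition.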

Assay [13] is described as follows: qHTS profiling of the MIPE4 collection as inhibitors of Plasmodium falciparum (DD2) proliferation (AID 743345). The note with it: P. falciparum Dd2 in erythrocytes, SYBR Green DNA, 72 h; at 28.5 µM (top of the series) unless noted. An outline of the steps:
as §1

Results filed as inconclusive are left out. The source made the active and inactive calls. Unless noted, no rule for the calls is given here.

Turning to `Cc1ccc(F)c(NC(=O)Nc2ccc(-c3cccc4[nH]nc(N)c34)cc2)c1`, in assay [1], the max response is 19.5% (inactive). The molecule further returned a remaining parasite growth % (stronger effect = lower value) in assay [2] of 81.3%. Moreover, the activity, percent of control in [3] was determined as 67.8%. The molecule further registered a remaining proliferation (% of control), lower = more inhibition in [4] of 23.1%. Moreover, the parasite growth, % of control (lower = inhibition) in assay [5] came out at 13.4%. This molecule came in with a growth, % of control in assay [6] of 9.71%. Moreover, the cell viability, % of control (lower = more cytotoxic) in assay [7] came to 5.38%. Besides, in [8], the viability (% of control) was determined as 1.55%. Moreover, the Potency entry in [9] and in assay [10] was “inactive” throughout.

Molecule `CN(C)CCC=C1c2ccccc2COc2ccc(CC(=O)O)cc21` showed a parasite growth, % of DMSO control in assay [11] of 91.3%. Further, in assay [6], the growth, % of control is 99.1%. For the same molecule, the cell viability, % of control (lower = more cytotoxic) in assay [7] is 162%. Moreover, the viability (% of control) in [8] came out at 98%. Moreover, the Potency result in [9], in assay [10] and in assay [12] was “inactive” in each case.

With `CC(C)n1cnc2c(NCCCCCCNC(=O)OC(C)(C)C)nc(NCCO)nc21`, the parasite growth, % of DMSO control in [11] was found to be 20.1%. In addition, the parasite growth remaining, % of DMSO control (lower = more inhibition) in [13] stood at 60.6%. Besides, the parasite growth, % of control (lower = inhibition) in assay [5] is 24.8%. In [6], this molecule registered a growth, % of control of 21.3%. Also, the cell viability, % of control (lower = more cytotoxic) in [7] worked out at 186%. Further, in [8], the viability (% of control) came to 100%. Besides, the Potency result in assay [9] and in [10] was “inactive” throughout.

`O=C(O)c1ccc(-c2c[nH]c3ncc(-c4ccccc4)cc23)cc1C1CCCC1` showed a parasite growth, % of DMSO control in assay [11] of 5.48%. Besides, the parasite growth remaining, % of DMSO control (lower = more inhibition) in assay [13] came out at 8.18%. In [5], this molecule yielded a parasite growth, % of control (lower = inhibition) of 9.67%. In addition, the cell viability, % of control (lower = more cytotoxic) in [7] worked out at 116%. Besides, the viability (% of control) in assay [8] came out at 73.1%. Further, the Potency entry in assay [9] and in assay [10] was “inactive” in each case.

Consider `Nc1ncnc2ccccc12`, for which the parasite growth, % of DMSO control in assay [11] was found to be 84.9%. Further, the parasite growth remaining, % of DMSO control (lower = more inhibition) in assay [13] was 98.4%. The molecule also returned a parasite growth, % of control (lower = inhibition) in [5] of 82.3%. The same molecule registered a growth, % of control in assay [6] of 77%. The cell viability, % of control (lower = more cytotoxic) in assay [7] was 145%. The viability (% of control) in [8] was 100%. Also, the Potency result in assay [9], in [10] and in [12] was “inactive” throughout.

In assay [2], `O=C(O)CCC1CCC(c2cc(F)ccc2F)(S(=O)(=O)c2ccc(Cl)cc2)CC1` (centres undefined) came in with a remaining parasite growth % (stronger effect = lower value) of 23.3%. This molecule also displayed an activity, percent of control in assay [3] of 74.5%. Besides, in assay [4], the remaining proliferation (% of control), lower = more inhibition was found to be 56.3%. Also, in assay [13], the parasite growth remaining, % of DMSO control (lower = more inhibition) was 93.8%. Further, the parasite growth, % of control (lower = inhibition) in assay [5] was found to be 51.1%. Also, the growth, % of control in assay [6] was determined as 82.6%. Besides, the cell viability, % of control (lower = more cytotoxic) in assay [7] stood at 8.09%. The viability (% of control) in assay [8] came to 9.48%. Also, the Potency entry in assay [9] and in assay [10] was “inactive” throughout.

For `Cn1c(N2CCCCS2(=O)=O)nc(C(=O)NCc2ccc(F)cc2)c(O)c1=O`, the parasite growth, % of DMSO control in [11] was 101%. In assay [13], the parasite growth remaining, % of DMSO control (lower = more inhibition) was 104%. For the same molecule, the parasite growth, % of control (lower = inhibition) in assay [5] came to 83.1%. In assay [6], this molecule returned a growth, % of control of 62.6%. Besides, the cell viability, % of control (lower = more cytotoxic) in [7] was found to be 60.2%. For the same molecule, the viability (% of control) in assay [8] was 96.9%. The Potency entry in [9] and in assay [10] was “inactive” each time.

The molecule `COc1ccc2c(Oc3ccc(NC(=O)c4c(C)n(CC(C)(C)O)n(-c5ccccc5)c4=O)cc3F)ccnc2c1` registered a parasite growth, % of DMSO control in [11] of 18.3%. In [13], the parasite growth remaining, % of DMSO control (lower = more inhibition) is 60.9%. Also, in assay [5], the parasite growth, % of control (lower = inhibition) is 48.9%. In assay [6], this molecule registered a growth, % of control of 13.8%. For the same molecule, in assay [7], the cell viability, % of control (lower = more cytotoxic) stood at 16.8%. In assay [8], the viability (% of control) came out at 13.4%. For the same molecule, the Potency entry in [9] and in assay [10] was “inactive” in each case.

As to `CCCCCCCCCCCC1=C(O)C(=O)C=C(O)C1=O`, in [11], the parasite growth, % of DMSO control was 54.7%. For the same molecule, the parasite growth, % of control (lower = inhibition) in [5] was found to be 16.4%. In [7], the cell viability, % of control (lower = more cytotoxic) is 52.7%. In assay [8], the viability (% of control) is 15.1%. The Potency result in [9], in assay [10] and in assay [12] was “inactive” throughout.

On to `CS(=O)c1ccc(-c2nc(-c3ccc(F)cc3)c(-c3ccncc3)[nH]2)cc1` (centres undefined), for which the remaining proliferation (% of control), lower = more inhibition in assay [4] worked out at 20.3%. Further, the growth, % of control in [6] came to 7.77% [at 57.5 µM]. In assay [7], the cell viability, % of control (lower = more cytotoxic) is 41.2% [at 92.2 µM]. Moreover, in assay [8], the viability (% of control) turned out to be 14.2% [at 92.2 µM]. Further, the Potency result in [9] and in [10] was “inactive” each time.

`O=c1ccn([C@@H]2O[C@H](CO)[C@H](O)[C@H]2O)c(=O)[nH]1`: the parasite growth, % of DMSO control in assay [11] came out at 92.2%. In addition, the parasite growth remaining, % of DMSO control (lower = more inhibition) in assay [13] turned out to be 90.5%. In assay [5], this molecule yielded a parasite growth, % of control (lower = inhibition) of 99.5%. Moreover, the growth, % of control in assay [6] stood at 107%. Also, the cell viability, % of control (lower = more cytotoxic) in assay [7] came out at 90%. Moreover, the viability (% of control) in assay [8] came out at 112%. In addition, the Potency result in assay [9], in [10] and in [12] was “inactive” throughout.
